Compound in the test: Nc1ncnc2c1ncn2[C@@H]1O[C@H](COP(=O)(O)OP(=O)(O)OP(=O)(O)O)[C@@H](O)[C@H]1O [adenosine 5'-triphosphate]
In words: log2 fold change of tryptic peptide abundance, ligand vs vehicle (limited proteolysis) (log2 ratio); higher = more trypsin-susceptible (destabilized). As to conditions: ligand concentration: 5 mM; sample: E. coli desalted lysate; replicate design: treated before aliquoting. As for the experimental part:
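HT-PELSA: desalted E. coli K-12 BW25113 lysate (with 12 mM MgCl2) incubated with 5 mM ATP (pH 7) or water for 30 min at 25 C, then a 4 min trypsin pulse at 22 C. Peptides were quantified by DIA-MS (4 replicates). Value is the peptide log2 fold change (treated/control); negative = stabilized. Scale: negative = ligand-stabilized region.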
Regarding “UniProt P77171 (peptide sequence: GRQGAQLTLPGEQFLTHAVR, peptide start residue: 61)”, the log2 fold change came out at 0.909.
Take “UniProt P37344 (peptide sequence: ETLLNYR, peptide start residue: 215)”: the log2 fold change was -1.98.
For “UniProt P76938 (peptide sequence: RVHAQVMDYLTNGIPERPAR, peptide start residue: 137)”, the log2 fold change came out at 0.412.
With “UniProt P76149 (peptide sequence: AGAAIGAQAGAALKK, peptide start residue: 216)”, the log2 fold change was -1.54.
For the target “UniProt P25519 (peptide sequence: IDRDEENKPNR, peptide start residue: 329)”, the log2 fold change was -1.08.
On to “UniProt P76273 (peptide sequence: CGISNVALTHFDGR, peptide start residue: 165)”, for which the log2 fold change came out at 0.512.
The result for “UniProt P18392 (peptide sequence: EHIFEPFVR, peptide start residue: 367)” reads -1.71; that for “UniProt P37197 (peptide sequence: GDENALTAQQK, peptide start residue: 330)”, -0.521.
As to “UniProt P52073 (peptide sequence: LEGGEGSVK, peptide start residue: 217)”, the log2 fold change was -0.566.
The result for “UniProt P00914 (peptide sequence: LSASLATGGLSPR, peptide start residue: 238)” reads -0.871.
As for “UniProt P45395 (peptide sequence: LHVPLICITGRPESSMAR, peptide start residue: 122)”, the figure is 1.09; as for “UniProt P0AC84 (peptide sequence: QINVFLR, peptide start residue: 212)”, 0.46; as for “UniProt P0AAG8 (peptide sequence: TQIGSLSGGNQQK, peptide start residue: 402)”, 0.32.
The result for “UniProt P77737 (peptide sequence: TRCPIAGPECAK, peptide start residue: 302)” reads 2.24; that for “UniProt P09030 (peptide sequence: CSFLPEER, peptide start residue: 177)”, -1.54; that for “UniProt P0A800 (peptide sequence: IGNRFDLVLVAAR, peptide start residue: 13)”, -0.922.
“UniProt P55734 (peptide sequence: LRHEQIIFHCQAGKR, peptide start residue: 55)”: the log2 fold change turned out to be 0.948.
On to “UniProt P42599 (peptide sequence: LSECQKVCFVPR, peptide start residue: 252)”, for which the log2 fold change is -0.582.
“UniProt P08956 (peptide sequence: ITGDADKDAR, peptide start residue: 763)”: the log2 fold change was -3.68.
As for “UniProt P06710 (peptide sequence: HQLEHILNEEHIAHEPR, peptide start residue: 185)”, the figure is -1.86.
As for “UniProt P24255 (peptide sequence: KHNGHWTVELNSDSIPR, peptide start residue: 280)”, the figure is 0.899; as for “UniProt P03018 (peptide sequence: AHHMDANLPQDFQILDSEDQLR, peptide start residue: 100)”, -2.2.
The result for “UniProt P07395 (peptide sequence: GKGVAEGYK, peptide start residue: 746)” reads -0.76; that for “UniProt P23894 (peptide sequence: SVGGEVIEQPR, peptide start residue: 61)”, 2.55.
Consider “UniProt P64602 (peptide sequence: GITCIDLSR, peptide start residue: 38)”, for which the log2 fold change came out at 0.802.
The result for “UniProt P32131 (peptide sequence: QQHKADQYLDALEQEIVHR, peptide start residue: 78)” reads 1.02; that for “UniProt P75958 (peptide sequence: GVADALK, peptide start residue: 153)”, -0.59; that for “UniProt P77316 (peptide sequence: HGDIFGHEFMGEVVETGKDVK, peptide start residue: 54)”, -0.836.
The result for “UniProt P08142 (peptide sequence: KRFTGAEFIVHFLEQQGIK, peptide start residue: 11)” reads 1.49; that for “UniProt P09373 (peptide sequence: ALIPFGGIK, peptide start residue: 109)”, -0.384.

(Values after the supplement of paper PMC12819154, “High-throughput peptide-centric local stability assay extends protein–ligand identification to membrane proteins, tissues and bacteria” (Nature Structural & Molecular Biology, 2025).)
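Note: lysate desalted by size exclusion to strip endogenous ATP, peptide intensities built from DIA-NN precursor signals, and peptides missing any value discarded before comparison.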
